Publication PMC7862700, “An all-to-all approach to the identification of sequence-specific readers for epigenetic DNA modifications on cytosine”

What was measured:
Assay in all cases: DAPPL (digital affinity profiling via proximity ligation, sequencing); 10 mM Tris-HCl pH 7.5, 50 mM NaCl, 1 mM DTT, 4% glycerol, room temperature, 30 min; GST-TFs on glutathione beads, 16-mer random dsDNA library, 0.1% formaldehyde crosslink after washing; high values mean tight binding
[1] = molecular target: T1, GABPA (Homo sapiens, UniProt Q06546 1-454); conditions: protein: recombinant; tags: N-terminal GST; dsDNA, one strand shown
T1 sequence: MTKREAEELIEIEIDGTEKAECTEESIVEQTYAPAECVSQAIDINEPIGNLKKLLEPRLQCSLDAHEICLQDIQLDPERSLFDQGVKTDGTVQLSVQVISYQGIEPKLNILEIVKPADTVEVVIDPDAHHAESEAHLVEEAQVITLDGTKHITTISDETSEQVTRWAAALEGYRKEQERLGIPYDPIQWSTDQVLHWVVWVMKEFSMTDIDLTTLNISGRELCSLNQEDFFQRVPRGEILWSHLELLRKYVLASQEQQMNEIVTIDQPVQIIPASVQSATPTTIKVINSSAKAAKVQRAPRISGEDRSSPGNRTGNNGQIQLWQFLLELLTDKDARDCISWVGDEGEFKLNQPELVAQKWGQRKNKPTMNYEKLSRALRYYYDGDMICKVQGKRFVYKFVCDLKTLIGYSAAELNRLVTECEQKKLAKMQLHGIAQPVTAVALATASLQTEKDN
Procedure, shortened: (§1)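 Pools were built from human transcription factors expressed in yeast as GST fusions, captured on glutathione beads and DNA-barcoded, along with a tag-only sample. Incubation with 200 nmole of a 16-mer random double-stranded DNA library lasted 30 min at room temperature in Tris/NaCl/DTT/glycerol buffer, and was followed by washing, 0.1% formaldehyde crosslinking, proximity ligation, PCR amplification and Illumina NextSeq500 sequencing. Binding signal is the quotient of each hexamer's read frequency for a factor and its frequency for the tag-only sample.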

[2] = molecular target: ELF1 (Homo sapiens, UniProt P32519 1-619); conditions: protein: recombinant; tags: N-terminal GST; dsDNA, one strand shown
Procedure, shortened: as §1

[3] = molecular target: T2, EHF (Homo sapiens, UniProt Q9NZC4 1-300); conditions: protein: recombinant; tags: N-terminal GST; dsDNA, one strand shown
T2 sequence: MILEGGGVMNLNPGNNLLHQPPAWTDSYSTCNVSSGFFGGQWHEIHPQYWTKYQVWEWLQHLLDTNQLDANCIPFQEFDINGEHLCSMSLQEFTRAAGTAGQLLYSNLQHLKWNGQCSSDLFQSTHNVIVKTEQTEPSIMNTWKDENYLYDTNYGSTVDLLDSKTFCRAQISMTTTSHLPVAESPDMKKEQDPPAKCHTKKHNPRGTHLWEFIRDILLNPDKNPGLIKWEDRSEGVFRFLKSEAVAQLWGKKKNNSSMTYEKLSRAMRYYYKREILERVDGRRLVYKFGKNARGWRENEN
Procedure, shortened: as §1

[4] = molecular target: SPI1 (Homo sapiens, UniProt P17947 1-270); conditions: protein: recombinant; tags: N-terminal GST; dsDNA, one strand shown
Procedure, shortened: as §1

[5] = molecular target: T3, ELK3 (Homo sapiens, UniProt P41970 1-407); conditions: protein: recombinant; tags: N-terminal GST; dsDNA, one strand shown
T3 sequence: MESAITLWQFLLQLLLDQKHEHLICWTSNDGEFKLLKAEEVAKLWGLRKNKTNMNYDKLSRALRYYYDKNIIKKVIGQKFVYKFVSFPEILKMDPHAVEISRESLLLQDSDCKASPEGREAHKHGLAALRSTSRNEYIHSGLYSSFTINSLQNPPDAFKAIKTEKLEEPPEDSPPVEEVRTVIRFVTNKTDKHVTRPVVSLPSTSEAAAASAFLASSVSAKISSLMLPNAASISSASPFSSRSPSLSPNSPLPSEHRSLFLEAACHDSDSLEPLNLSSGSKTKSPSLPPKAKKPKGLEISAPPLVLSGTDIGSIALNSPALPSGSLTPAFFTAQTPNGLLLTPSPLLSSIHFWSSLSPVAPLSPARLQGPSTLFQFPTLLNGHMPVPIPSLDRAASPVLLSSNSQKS
Procedure, shortened: as §1

[6] = molecular target: T4, FEV (Homo sapiens, UniProt Q99581 1-238); conditions: protein: recombinant; tags: N-terminal GST; dsDNA, one strand shown
T4 sequence: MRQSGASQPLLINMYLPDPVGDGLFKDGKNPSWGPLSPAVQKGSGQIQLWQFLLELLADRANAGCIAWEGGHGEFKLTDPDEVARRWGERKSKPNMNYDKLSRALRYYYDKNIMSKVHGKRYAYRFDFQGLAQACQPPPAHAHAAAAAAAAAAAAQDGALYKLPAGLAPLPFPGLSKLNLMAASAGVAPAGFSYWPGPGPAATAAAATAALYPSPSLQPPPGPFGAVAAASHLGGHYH
Procedure, shortened: as §1

[7] = molecular target: HSF1 (Homo sapiens, UniProt Q00613 1-529); conditions: protein: recombinant; tags: N-terminal GST; chain copies: 3; dsDNA, one strand shown
Procedure, shortened: as §1

[8] = molecular target: ELF4 (Homo sapiens, UniProt Q99607 1-663); conditions: protein: recombinant; tags: N-terminal GST; dsDNA, one strand shown
Procedure, shortened: as §1

[9] = molecular target: T5, ELK4 (Homo sapiens, UniProt P28324-2 1-405); conditions: protein: recombinant; tags: N-terminal GST; dsDNA, one strand shown
T5 sequence: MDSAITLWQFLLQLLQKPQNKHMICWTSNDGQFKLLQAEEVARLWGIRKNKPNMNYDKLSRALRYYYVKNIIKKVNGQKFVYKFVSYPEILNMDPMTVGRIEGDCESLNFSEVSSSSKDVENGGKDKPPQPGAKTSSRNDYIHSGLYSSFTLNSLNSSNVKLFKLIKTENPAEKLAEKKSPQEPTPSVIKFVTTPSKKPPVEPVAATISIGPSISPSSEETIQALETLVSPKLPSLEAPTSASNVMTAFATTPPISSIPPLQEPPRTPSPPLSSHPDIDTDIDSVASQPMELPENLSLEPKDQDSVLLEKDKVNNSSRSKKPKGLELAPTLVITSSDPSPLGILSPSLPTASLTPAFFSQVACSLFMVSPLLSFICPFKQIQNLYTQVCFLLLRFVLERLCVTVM
Procedure, shortened: as §1

[10] = molecular target: T6, ELF3 (Homo sapiens, UniProt P78545 1-371); conditions: protein: recombinant; tags: N-terminal GST; dsDNA, one strand shown
T6 sequence: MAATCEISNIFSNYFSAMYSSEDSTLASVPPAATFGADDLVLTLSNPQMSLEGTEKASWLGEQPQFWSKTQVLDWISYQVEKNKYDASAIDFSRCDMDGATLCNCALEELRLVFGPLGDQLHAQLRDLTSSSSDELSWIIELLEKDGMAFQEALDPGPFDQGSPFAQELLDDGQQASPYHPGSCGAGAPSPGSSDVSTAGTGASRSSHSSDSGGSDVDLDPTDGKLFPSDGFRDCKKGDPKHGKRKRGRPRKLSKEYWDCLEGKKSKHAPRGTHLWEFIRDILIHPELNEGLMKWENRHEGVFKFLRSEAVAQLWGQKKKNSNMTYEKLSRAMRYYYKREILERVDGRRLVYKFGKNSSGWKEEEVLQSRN
Procedure, shortened: as §1

[11] = molecular target: T7, ERF (Homo sapiens, UniProt P50548 1-548); conditions: protein: recombinant; tags: N-terminal GST; dsDNA, one strand shown
T7 sequence: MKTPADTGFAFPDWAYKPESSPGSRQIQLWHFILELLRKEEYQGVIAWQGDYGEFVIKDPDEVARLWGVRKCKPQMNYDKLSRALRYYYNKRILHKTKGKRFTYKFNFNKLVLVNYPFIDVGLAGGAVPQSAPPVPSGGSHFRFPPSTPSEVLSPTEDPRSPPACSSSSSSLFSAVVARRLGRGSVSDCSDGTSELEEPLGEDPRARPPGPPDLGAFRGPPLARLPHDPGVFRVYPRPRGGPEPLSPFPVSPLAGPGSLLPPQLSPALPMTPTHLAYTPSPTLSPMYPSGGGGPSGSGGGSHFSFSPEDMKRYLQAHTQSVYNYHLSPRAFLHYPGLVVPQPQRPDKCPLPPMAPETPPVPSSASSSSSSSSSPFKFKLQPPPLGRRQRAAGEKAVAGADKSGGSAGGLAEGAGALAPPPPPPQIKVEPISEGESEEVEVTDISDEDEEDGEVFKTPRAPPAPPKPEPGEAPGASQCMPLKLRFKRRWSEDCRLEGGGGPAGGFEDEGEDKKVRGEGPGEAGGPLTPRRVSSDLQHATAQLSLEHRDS
Procedure, shortened: as §1

[12] = molecular target: T8, ETS2 (Homo sapiens, UniProt P15036 1-469); conditions: protein: recombinant; tags: N-terminal GST; dsDNA, one strand shown
T8 sequence: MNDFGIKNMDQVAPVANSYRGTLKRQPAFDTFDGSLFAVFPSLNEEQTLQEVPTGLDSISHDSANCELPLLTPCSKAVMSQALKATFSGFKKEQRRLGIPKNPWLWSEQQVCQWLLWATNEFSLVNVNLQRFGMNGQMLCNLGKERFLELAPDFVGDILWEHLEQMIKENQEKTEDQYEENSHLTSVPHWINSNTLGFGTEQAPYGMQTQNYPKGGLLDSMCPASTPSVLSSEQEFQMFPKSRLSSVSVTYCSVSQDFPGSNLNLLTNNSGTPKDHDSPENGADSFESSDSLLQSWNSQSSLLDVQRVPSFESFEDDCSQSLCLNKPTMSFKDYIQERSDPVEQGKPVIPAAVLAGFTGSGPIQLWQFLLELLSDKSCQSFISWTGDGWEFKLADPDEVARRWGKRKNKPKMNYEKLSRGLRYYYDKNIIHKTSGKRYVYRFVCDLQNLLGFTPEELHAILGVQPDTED
Procedure, shortened: as §1

[13] = molecular target: T9, ETV7 (Homo sapiens, UniProt Q9Y603 1-341); conditions: protein: recombinant; tags: N-terminal GST; dsDNA, one strand shown
T9 sequence: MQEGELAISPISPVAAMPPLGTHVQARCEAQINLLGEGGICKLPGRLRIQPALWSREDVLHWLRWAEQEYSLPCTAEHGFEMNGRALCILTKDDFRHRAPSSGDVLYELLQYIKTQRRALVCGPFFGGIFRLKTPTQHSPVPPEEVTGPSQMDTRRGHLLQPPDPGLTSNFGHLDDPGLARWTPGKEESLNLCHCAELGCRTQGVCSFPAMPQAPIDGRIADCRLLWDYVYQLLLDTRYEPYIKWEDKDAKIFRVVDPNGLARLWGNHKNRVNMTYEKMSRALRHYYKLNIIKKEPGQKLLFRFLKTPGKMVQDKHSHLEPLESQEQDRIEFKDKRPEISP
Procedure, shortened: as §1

[14] = molecular target: ETV6 (Homo sapiens, UniProt P41212 1-452); conditions: protein: recombinant; tags: N-terminal GST; dsDNA, one strand shown
Procedure, shortened: as §1

[15] = molecular target: T10, SPIC (Homo sapiens, UniProt Q8N5J4 1-248); conditions: protein: recombinant; tags: N-terminal GST; dsDNA, one strand shown
T10 sequence: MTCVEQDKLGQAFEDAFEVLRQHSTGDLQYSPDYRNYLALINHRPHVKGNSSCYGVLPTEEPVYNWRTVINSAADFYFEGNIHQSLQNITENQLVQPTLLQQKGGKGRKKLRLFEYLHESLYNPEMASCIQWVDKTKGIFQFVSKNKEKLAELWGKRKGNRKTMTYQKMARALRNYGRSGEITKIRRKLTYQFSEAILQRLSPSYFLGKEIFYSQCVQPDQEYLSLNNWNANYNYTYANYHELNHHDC
Procedure, shortened: as §1

[16] = molecular target: CRX (Homo sapiens, UniProt O43186 1-299); conditions: protein: recombinant; tags: N-terminal GST; dsDNA, one strand shown
Procedure, shortened: as §1

HSF1, sequence (Q00613 whole entry): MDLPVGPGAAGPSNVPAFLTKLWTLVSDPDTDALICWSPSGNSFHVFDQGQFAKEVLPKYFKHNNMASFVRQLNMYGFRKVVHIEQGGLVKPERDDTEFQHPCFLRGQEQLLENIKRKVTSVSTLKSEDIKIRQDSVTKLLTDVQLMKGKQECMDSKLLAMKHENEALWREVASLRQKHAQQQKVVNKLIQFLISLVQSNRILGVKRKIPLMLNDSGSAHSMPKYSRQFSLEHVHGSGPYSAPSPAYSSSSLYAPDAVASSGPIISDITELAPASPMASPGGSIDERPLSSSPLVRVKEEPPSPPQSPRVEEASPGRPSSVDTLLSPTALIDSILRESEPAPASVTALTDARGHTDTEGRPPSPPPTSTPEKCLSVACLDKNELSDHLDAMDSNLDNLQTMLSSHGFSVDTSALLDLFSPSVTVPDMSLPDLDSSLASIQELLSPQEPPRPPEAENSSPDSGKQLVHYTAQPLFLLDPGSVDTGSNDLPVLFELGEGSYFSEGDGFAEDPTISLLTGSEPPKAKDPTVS
CRX, sequence (O43186 whole entry): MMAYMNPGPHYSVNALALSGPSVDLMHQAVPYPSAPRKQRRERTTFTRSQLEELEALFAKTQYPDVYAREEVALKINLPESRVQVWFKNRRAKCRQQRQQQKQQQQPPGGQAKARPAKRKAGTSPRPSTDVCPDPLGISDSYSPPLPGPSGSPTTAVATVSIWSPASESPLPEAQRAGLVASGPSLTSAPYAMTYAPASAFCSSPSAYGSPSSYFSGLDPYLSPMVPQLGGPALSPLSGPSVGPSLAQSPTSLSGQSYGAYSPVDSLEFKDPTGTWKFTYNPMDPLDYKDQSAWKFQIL
ETV6, sequence (P41212 whole entry): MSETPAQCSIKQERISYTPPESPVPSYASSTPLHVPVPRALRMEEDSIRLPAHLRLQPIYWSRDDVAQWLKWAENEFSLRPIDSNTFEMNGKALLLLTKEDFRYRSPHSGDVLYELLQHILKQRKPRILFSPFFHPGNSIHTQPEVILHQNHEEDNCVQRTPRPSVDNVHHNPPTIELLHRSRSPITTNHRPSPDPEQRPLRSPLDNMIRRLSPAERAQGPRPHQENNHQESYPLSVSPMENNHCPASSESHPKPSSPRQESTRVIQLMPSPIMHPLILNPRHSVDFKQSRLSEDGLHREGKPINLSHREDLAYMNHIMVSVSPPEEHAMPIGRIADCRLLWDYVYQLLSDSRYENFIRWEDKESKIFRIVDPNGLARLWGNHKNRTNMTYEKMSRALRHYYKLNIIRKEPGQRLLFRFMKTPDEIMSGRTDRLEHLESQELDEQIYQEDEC
ELF4, sequence (Q99607 whole entry): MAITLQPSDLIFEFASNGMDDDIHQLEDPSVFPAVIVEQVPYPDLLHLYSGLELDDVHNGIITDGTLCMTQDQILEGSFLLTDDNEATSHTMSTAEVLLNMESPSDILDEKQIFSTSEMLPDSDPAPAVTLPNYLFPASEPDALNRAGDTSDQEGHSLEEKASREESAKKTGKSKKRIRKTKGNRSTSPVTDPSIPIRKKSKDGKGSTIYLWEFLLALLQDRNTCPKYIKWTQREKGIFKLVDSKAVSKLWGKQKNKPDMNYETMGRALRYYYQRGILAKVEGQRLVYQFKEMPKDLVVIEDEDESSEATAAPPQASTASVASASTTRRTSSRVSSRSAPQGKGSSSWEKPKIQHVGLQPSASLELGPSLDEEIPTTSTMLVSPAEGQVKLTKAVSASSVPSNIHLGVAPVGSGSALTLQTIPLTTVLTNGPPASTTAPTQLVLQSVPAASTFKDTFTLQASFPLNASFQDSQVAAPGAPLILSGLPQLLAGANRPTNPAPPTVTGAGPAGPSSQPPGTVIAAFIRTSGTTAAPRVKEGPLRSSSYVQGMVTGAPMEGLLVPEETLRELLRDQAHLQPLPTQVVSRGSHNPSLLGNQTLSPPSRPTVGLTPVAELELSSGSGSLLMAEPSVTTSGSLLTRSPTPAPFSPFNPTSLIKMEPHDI
ELF1, sequence (P32519 whole entry): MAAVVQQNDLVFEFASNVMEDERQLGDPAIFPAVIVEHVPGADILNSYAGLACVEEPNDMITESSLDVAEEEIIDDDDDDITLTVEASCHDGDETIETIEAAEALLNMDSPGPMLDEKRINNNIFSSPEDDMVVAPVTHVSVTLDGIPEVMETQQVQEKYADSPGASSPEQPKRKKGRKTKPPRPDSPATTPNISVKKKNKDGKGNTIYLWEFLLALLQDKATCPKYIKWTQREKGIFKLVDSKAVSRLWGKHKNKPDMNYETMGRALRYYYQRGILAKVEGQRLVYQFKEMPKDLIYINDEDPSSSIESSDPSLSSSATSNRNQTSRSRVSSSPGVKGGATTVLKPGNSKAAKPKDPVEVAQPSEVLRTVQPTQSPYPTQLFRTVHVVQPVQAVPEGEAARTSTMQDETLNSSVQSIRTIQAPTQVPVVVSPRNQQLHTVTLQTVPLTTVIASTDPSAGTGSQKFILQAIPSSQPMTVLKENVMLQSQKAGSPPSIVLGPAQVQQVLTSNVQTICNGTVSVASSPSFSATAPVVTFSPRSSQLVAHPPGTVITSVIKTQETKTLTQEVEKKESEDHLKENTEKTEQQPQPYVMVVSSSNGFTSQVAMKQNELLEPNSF

| Sequence | binding signal [1] | binding signal [2] | binding signal [3] | binding signal [4] | binding signal [5] | binding signal [6] | binding signal [7] | binding signal [8] | binding signal [9] | binding signal [10] | binding signal [11] | binding signal [12] | binding signal [13] | binding signal [14] | binding signal [15] | binding signal [16] |
| --- | --- | --- | --- | --- | --- | --- | --- | --- | --- | --- | --- | --- | --- | --- | --- | --- |
| CGAATG | 1.12 fold enrichment (6-mer frequency, TF over GST control) | 1.05 fold enrichment (6-mer frequency, TF over GST control) | 1.05 fold enrichment (6-mer frequency, TF over GST control) | 1.03 fold enrichment (6-mer frequency, TF over GST control) | 1.01 fold enrichment (6-mer frequency, TF over GST control) | 1.01 fold enrichment (6-mer frequency, TF over GST control) | 1.5 fold enrichment (6-mer frequency, TF over GST control) | 1.13 fold enrichment (6-mer frequency, TF over GST control) | 1.07 fold enrichment (6-mer frequency, TF over GST control) | 1.12 fold enrichment (6-mer frequency, TF over GST control) | 1.02 fold enrichment (6-mer frequency, TF over GST control) | 1.14 fold enrichment (6-mer frequency, TF over GST control) | 1.08 fold enrichment (6-mer frequency, TF over GST control) | 1.11 fold enrichment (6-mer frequency, TF over GST control) | – | – |
| TCGAAG | – | – | – | – | – | – | 1.57 fold enrichment (6-mer frequency, TF over GST control) | – | – | – | – | – | – | – | 1.02 fold enrichment (6-mer frequency, TF over GST control) | 1.09 fold enrichment (6-mer frequency, TF over GST control) |
